Data on 50 compounds can be found in PubChem BioAssay AID1347417 (National Center for Advancing Translational Sciences (NCATS), 2020).

About 5,300 (4.4%) of roughly 120,000 compounds were called active. Inconclusive results (about 22%) are left out. The sample as a whole holds a higher share of actives than the screen did. A number with no mark means an inactive call. Calls come from the whole dose curve; as a rule, active = well fitted inhibition curve with a large enough effect; inconclusive = small, poorly fitted or top-dose-only effect; inactive = no such curve, though single readings can be large or run the other way.
Potency is the fitted concentration of half-maximal effect.

The assay can be described thus: qHTS Primary assay for Inhibitors of Plasmodium falciparum Dd2 growth in vitro.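 For activity, negative = inhibition: plate controls were DMSO vehicle for no effect and reference drug for full effect.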 Note: nearly all actives have a fitted effect of over 65% in size. The note with it: P. falciparum Dd2 growth, SYBR Green, 72 h; series mostly up to 28.9 µM; activity, negative = inhibition: at the top concentration. In a few lines:
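Readout: SYBR Green fluorescence, 485 nm excitation, 535 nm emission, after ~16 h lysis at 37C. Before that, Dd2-infected red cells (2.5% hematocrit) grew 72 h with compound, 29 uM top final concentration.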
Consider `COc1ccc(-c2noc(CC3CCN(C(=O)Cc4ccc(C)cc4)CC3)n2)cc1`, for which the “activity, negative = inhibition” value was -16%.
Turning to `Cc1cnc(CCNC(=O)Nc2ccccc2F)n1C1CCC1`, the Potency was 4.47 µM (active).
As for `CC(=O)N1CC2(CCN(C(=O)CCC(=O)O)CC2)Cc2ccccc21`, the result was inactive.
Turning to `COc1cccc(-c2ccnc3nc(Cc4cc(F)cc(F)c4)nn23)c1`, the Potency was 10 µM (active).
Regarding `COC(=O)CCNC(=O)C1c2ccccc2C(=O)N(CC(C)C)C12CCCC2` (stereo not given), the “activity, negative = inhibition” value was -6.26%.
Still for that read-out and setting: to `Cc1c(Cl)cccc1NC(=O)C1CCCN(C(=O)c2cnn(-c3ccccc3)c2-n2cccc2)C1` (stereo not given) belongs -11.9%; to `Cc1ccc2c(C(=O)O)cc(NC(=O)C(C)C)cc2n1`, 24%.
Still for that read-out and setting: to `CCCC(=O)N1CCC(N2C(=O)C(O)C23CCCCC3)CC1` (stereo not given) belongs 0.413%.
Same read-out and setting: to `O=C(NCc1cc(F)cc(F)c1)c1noc(-c2ccc3c(c2)OCO3)n1` belongs -24.1%.
As to `COc1ccc(CCNC(=O)c2noc(-c3ccc(C)cc3)n2)cc1OC`, the “activity, negative = inhibition” value was 7.54%.
Take `O=C(NCc1cccnc1)c1nc(-c2ccc(Cl)nc2)c2cnccn12`: the “activity, negative = inhibition” value was 0.438%.
Still for that read-out and setting: next, `COc1ccc(CCNC(=O)c2nn(C)c3c2CSc2ccccc2-3)cc1OC`: -1.26%; `O=C(CN1C(=O)C(c2ccccc2)=NC12CCCC2)N1CCN(c2ccccc2)CC1`: 32.9%.
On to `C[S+](=O)([O-])N1Cc2ccccc2CC2(CCN(Cc3cccnc3)CC2)C1`, for which the “activity, negative = inhibition” value was -18.3%.
Consider `CCOc1ccc(C(=O)/C=C/c2cn(CC(O)CN3CCCCCC3)c3ccccc23)cc1` (stereo not given), for which the Potency was 12.6 µM (active).
As for `Cc1ccc(S(=O)(=O)c2cn(Cc3ccccc3)c3cc(N4CCCC4)c(F)cc3c2=O)c(C)c1`, the Potency is 12.6 µM (active).
As for `COCCn1nc2n(c1=O)CCN(C(=O)c1ccco1)CC2`, the “outcome” value is “inactive; activator; fitted 3.1623 uM”.
Turning to `CN(C)C(=O)c1nc(-c2ccc(Cl)cc2Cl)c2cnccn12`, the Potency is 10 µM (active).
Still for that read-out and setting: to `CCOC(=O)C1CCN(C(=O)CSc2c3c(nc4ccc(Cl)cc24)CCCC3)CC1` belongs 14.1 µM (active).
For `COCc1nc(CCNC(=O)CCc2ccccc2)no1`, the “activity, negative = inhibition” value was 37.7%.
As for `Cc1nn(-c2ccccc2)c(C)c1CN1CCCC12Cc1ccccc1CNC2=O` (stereo not given), the Potency is 2.24 µM (active).
`Cc1ccc(CN2CCCC23Cc2ccccc2CNC3=O)cc1C` (stereo not given): the “activity, negative = inhibition” value was -14%.
As for `O=C(NC1CCCCC1)N1C[C@@H]2C[C@H](C1)c1c(NS(=O)(=O)c3ccccc3)ccc(=O)n1C2`, the “activity, negative = inhibition” value was 20.8%.
`O=C(NC(C(=O)N1CCCCC1)C1CCN(C(=O)c2ccc(Cl)cc2)CC1)c1ccccc1` (stereo not given): the Potency was 5.01 µM (active).
`O=C(c1cccc(Cl)c1)N1CCc2nc(C3CC3)nc(-c3ccc(Cl)cc3)c2C1`: the “activity, negative = inhibition” value was -12.8%.
As for `O=C(N[C@@H]1CCOC[C@H]1Oc1ccccn1)c1cc(C2CC2)no1`, the “activity, negative = inhibition” value is -7.6%.
On the same count and under the same terms, next, `COCCC1(NS(C)(=O)=O)CCN(C(=O)c2ccc(C#N)cc2)CC1`: -5.57%.
`CCOC(=O)N1CCc2c(sc(NCc3cccc(F)c3)c2C(=O)Nc2ccccc2OCC)C1`: the Potency was 4.47 µM (active).
`CC[C@@]1(C(=O)O)C[C@H](C(=O)NCCCO)[C@H](c2ccc(OC)cc2)N1C`: the “activity, negative = inhibition” value is -0.459%.
On to `Cc1ccccc1CCNC(=O)C1CCN(c2nc3ccccc3nc2C(F)(F)F)CC1`, for which the “activity, negative = inhibition” value was 18.8%.
For `Cc1ccc(OCCSc2nc3ccc(NC(=O)COc4ccc(C)cc4)cc3s2)cc1`, the “activity, negative = inhibition” value is 5.02%.
Same read-out and setting: to `Cc1ccc(NC(=O)N2CCc3[nH]c4ccc(F)cc4c3C2)cc1` belongs -6.6%; to `CCOc1ccccc1NC(=O)Cn1nnc(C(=O)Nc2ccc(C)c(C)c2)c1N`, -8.19%; to `NC(=O)c1ccc(OC2CCN(C(=O)CCc3ccccc3)C2)nc1` (stereo not given), -6.28%.
On to `N#Cc1ccc(CN2CCC3(Cc4ccccc4NC3=O)C2)cc1` (stereo not given), for which the “activity, negative = inhibition” value was -4.96% [at 44.1 µM].
For the compound `CCOC(=O)N1CCC(N2CCN(c3cc(C(C)C)nc(C)n3)CC2)CC1`, the “activity, negative = inhibition” value was -26.4%.
On to `O=C(CSc1nccn1C1CCCC1)Nc1cc(C(F)(F)F)ccc1Cl`, for which the Potency was 11.2 µM (active).
For `COc1ccccc1-c1cnc(NC(=O)c2ccc(Cl)cc2)c2c1CCO2`, the “activity, negative = inhibition” value was 6.83% [at 44.1 µM].
Take `CCOc1ccccc1NC(=O)Cn1c(=O)n(Cc2ccccc2)c(=O)c2c(C)c(C(=O)N(C)C)sc21`: the Potency was 3.16 µM (active).
`O=c1[nH]c(N2CCOCC2)nc2c1CCN(Cc1cccc(F)c1)CC2`: the outcome is “inactive [at 5.79 µM]”.
The same measure, in the same setting: next, `Cc1ccc(CNC(=O)C2(c3ccc(NS(C)(=O)=O)cc3)CCCCC2)cc1`: “inactive”.
Turning to `Cc1cccc(C)c1CN1CCC2(CC1)Cc1ccccc1CNC2=O`, the “activity, negative = inhibition” value was -3.2%.
With `CN(CCc1noc(C2CN(C(=O)c3cc(F)ccc3F)C2)n1)C(=O)C1CC1`, the outcome was inactive.
As to `Cc1ccc(C)c(N2CCN(C(=O)Cc3c(C(=O)O)c(C)cn3C)CC2)c1`, the compound was classed as inactive.
As to `COC1C(=O)N(C2CCN(Cc3ccc(O)cc3)CC2)C12CCOCC2` (stereo not given), the “activity, negative = inhibition” value is -25.7%.
Regarding `CCC(C(=O)NCCn1ccn2nc(-c3ccc(F)cc3)cc2c1=O)c1ccccc1` (stereo not given), the “activity, negative = inhibition” value is -4.99%.
Same read-out and setting: next, `CCc1cccc(NC(=O)N2CCC(c3noc(COc4ccc(F)cc4)n3)CC2)c1`: -6.5%; `Cc1nn(Cc2ccccc2)c(C)c1[C@@H]1C=C[C@@H](NC(=O)NC(C)C)C1`: -18.8% [at 44.1 µM]; `Cc1cc(C(=O)NCC2Cn3cccc3C(=O)N2C)nn1C` (stereo not given): -22.3%.
With `COCC1CN(C(C)=O)CC12CCN(Cc1ccccc1OC)CC2` (stereo not given), the “activity, negative = inhibition” value was 15%.
